The supplement of paper PMC11732987, “Enantioselective OTUD7B fragment discovery through chemoproteomics screening and high-throughput optimisation” (Communications Chemistry, 2025)

Experiments:
Experiment in all cases: log2 ratio of Biotin-Ahx-Ub-VS probe labelling (fragment/DMSO); higher = less target engagement (more negative = stronger competition), active = hit call of the paper (q ≤ 0.05, log2 ratio ≤ -1)
Conditions in all cases: compound concentration: 200 uM; treatment time: 3 h
[1] = molecular target: T1, USP19 (UniProt O94966)
T1 sequence (whole entry): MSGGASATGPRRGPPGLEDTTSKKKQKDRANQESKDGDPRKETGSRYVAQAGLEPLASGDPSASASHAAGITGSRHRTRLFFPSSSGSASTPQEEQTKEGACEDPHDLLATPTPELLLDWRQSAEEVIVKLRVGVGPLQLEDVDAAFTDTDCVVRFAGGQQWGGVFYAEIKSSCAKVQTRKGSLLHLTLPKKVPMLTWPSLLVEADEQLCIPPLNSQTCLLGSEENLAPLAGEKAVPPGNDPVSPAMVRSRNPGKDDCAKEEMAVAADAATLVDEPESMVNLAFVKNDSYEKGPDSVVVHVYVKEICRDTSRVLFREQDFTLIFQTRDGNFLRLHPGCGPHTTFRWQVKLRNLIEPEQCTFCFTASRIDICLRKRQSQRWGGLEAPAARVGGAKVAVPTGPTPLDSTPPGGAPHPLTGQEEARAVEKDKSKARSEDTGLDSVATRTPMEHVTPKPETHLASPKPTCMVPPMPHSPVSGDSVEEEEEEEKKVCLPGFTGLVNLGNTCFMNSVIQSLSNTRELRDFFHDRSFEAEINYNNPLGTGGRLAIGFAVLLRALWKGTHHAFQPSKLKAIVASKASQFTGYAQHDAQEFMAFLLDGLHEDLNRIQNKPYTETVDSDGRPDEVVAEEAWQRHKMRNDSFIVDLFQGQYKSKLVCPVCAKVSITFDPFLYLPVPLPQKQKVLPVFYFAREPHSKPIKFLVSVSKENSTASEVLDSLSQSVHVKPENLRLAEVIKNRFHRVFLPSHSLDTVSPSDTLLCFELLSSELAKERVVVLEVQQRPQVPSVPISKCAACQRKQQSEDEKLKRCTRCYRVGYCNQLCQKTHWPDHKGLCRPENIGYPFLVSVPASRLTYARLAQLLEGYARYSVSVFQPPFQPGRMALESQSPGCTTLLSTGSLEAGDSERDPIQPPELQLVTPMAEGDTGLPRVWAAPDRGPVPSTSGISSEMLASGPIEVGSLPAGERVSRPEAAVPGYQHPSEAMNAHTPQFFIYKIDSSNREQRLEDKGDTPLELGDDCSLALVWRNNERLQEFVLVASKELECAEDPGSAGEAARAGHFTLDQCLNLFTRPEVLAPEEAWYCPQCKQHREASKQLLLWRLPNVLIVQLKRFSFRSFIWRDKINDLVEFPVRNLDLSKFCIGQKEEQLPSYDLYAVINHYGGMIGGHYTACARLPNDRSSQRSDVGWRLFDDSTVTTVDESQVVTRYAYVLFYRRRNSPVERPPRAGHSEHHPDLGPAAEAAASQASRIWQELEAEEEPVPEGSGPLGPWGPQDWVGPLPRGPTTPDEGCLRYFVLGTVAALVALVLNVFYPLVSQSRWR
How it was run: (§1)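 HEK293T lysate in Tris/CHAPS/IGEPAL buffer with protease inhibitors (495 µg per sample) was given fragment at 200 µM or vehicle for 3 h, in triplicate. It then received Biotin-Ahx-Ub-VS at 0.5 µM final for 1 h. Labelled DUBs were NeutrAvidin-enriched, digested with LysC and trypsin, and run by diaPASEF LC-MS/MS. Values are average log2 fragment/vehicle ratios by unpaired t-test on global-median-normalised Spectronaut quantities of proteins with ≥2 unique peptides.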

[2] = molecular target: T2, USP22 (UniProt Q9UPT9)
T2 sequence (whole entry): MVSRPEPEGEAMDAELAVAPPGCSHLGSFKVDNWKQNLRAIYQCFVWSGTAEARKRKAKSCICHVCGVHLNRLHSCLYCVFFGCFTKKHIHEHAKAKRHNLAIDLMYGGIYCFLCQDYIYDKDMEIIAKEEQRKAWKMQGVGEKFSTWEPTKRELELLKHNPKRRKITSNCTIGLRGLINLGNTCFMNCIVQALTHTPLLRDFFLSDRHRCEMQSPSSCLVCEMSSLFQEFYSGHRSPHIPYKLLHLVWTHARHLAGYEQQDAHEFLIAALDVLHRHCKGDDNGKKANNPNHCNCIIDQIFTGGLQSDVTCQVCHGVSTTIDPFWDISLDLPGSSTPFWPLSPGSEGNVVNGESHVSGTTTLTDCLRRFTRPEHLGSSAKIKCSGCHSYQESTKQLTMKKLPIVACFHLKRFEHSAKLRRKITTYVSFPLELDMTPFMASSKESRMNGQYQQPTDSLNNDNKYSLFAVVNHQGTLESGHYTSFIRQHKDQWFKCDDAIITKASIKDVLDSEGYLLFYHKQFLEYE
How it was run: as §1

[3] = molecular target: USP24 (UniProt Q9UPU5)
Chain of USP24 (Q9UPU5 whole entry): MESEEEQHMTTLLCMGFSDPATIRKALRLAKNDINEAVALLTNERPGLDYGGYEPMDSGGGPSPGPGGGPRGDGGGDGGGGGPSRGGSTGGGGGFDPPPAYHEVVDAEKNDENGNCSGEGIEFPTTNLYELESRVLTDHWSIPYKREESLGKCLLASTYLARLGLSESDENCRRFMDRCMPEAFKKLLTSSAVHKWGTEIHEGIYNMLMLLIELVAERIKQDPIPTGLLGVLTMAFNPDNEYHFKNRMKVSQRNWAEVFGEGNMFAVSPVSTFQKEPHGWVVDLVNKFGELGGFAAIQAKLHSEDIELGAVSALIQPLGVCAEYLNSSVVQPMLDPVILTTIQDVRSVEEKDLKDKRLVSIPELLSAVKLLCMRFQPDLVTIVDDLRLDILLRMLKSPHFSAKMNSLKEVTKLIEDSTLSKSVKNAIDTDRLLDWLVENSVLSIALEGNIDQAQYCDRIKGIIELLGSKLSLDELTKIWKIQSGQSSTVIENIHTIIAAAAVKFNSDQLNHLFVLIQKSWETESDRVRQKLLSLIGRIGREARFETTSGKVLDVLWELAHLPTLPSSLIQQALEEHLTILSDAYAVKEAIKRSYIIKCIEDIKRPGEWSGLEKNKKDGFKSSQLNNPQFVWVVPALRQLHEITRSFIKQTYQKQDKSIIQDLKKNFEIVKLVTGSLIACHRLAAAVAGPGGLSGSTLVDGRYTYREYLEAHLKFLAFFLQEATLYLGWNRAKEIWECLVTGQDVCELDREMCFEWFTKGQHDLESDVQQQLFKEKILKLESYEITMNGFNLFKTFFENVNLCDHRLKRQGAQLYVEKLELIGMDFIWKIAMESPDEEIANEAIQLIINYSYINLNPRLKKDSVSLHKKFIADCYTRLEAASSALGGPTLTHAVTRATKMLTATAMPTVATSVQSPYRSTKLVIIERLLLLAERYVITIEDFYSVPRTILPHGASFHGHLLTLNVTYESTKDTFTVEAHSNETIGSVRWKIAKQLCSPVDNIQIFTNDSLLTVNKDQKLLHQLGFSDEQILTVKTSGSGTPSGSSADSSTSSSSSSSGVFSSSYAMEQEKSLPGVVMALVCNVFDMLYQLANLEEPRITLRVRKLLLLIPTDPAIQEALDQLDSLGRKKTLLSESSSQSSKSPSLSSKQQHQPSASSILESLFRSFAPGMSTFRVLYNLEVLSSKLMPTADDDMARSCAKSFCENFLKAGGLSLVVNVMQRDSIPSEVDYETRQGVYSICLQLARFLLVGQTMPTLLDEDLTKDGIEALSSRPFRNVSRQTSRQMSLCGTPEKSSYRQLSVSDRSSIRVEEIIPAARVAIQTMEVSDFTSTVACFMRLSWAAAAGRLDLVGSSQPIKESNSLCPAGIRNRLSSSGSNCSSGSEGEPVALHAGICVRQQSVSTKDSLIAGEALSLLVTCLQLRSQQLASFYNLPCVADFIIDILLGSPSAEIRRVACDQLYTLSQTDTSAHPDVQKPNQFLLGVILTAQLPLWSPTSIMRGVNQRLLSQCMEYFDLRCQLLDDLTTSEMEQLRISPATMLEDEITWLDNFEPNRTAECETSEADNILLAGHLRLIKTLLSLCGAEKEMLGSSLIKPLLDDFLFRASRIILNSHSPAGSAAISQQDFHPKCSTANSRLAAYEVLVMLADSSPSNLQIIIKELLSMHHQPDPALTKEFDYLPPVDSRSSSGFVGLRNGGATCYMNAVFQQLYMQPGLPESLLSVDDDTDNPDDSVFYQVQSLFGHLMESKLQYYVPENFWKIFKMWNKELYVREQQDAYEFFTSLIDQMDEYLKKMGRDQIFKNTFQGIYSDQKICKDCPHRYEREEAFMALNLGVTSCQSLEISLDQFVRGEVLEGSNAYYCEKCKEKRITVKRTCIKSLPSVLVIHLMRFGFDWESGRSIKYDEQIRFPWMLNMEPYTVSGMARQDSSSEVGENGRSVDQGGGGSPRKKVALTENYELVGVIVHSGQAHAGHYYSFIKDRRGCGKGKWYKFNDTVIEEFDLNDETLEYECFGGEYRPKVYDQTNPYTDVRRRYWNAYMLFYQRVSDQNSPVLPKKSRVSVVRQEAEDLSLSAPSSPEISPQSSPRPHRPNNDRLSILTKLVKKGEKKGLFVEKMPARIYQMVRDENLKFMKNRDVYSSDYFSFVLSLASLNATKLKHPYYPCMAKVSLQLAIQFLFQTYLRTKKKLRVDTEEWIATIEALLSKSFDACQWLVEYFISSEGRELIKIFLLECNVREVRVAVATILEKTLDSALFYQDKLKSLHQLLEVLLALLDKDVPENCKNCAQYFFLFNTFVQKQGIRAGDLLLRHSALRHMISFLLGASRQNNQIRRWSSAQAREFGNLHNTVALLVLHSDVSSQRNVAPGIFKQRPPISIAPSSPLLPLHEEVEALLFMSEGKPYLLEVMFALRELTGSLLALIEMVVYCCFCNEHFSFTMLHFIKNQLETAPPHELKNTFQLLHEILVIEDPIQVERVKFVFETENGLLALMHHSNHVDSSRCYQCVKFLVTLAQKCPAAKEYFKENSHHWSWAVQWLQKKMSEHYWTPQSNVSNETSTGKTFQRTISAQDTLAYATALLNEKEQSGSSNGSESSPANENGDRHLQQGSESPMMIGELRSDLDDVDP
How it was run: as §1

[4] = molecular target: T3, USP25 (UniProt Q9UHP3)
T3 sequence (whole entry): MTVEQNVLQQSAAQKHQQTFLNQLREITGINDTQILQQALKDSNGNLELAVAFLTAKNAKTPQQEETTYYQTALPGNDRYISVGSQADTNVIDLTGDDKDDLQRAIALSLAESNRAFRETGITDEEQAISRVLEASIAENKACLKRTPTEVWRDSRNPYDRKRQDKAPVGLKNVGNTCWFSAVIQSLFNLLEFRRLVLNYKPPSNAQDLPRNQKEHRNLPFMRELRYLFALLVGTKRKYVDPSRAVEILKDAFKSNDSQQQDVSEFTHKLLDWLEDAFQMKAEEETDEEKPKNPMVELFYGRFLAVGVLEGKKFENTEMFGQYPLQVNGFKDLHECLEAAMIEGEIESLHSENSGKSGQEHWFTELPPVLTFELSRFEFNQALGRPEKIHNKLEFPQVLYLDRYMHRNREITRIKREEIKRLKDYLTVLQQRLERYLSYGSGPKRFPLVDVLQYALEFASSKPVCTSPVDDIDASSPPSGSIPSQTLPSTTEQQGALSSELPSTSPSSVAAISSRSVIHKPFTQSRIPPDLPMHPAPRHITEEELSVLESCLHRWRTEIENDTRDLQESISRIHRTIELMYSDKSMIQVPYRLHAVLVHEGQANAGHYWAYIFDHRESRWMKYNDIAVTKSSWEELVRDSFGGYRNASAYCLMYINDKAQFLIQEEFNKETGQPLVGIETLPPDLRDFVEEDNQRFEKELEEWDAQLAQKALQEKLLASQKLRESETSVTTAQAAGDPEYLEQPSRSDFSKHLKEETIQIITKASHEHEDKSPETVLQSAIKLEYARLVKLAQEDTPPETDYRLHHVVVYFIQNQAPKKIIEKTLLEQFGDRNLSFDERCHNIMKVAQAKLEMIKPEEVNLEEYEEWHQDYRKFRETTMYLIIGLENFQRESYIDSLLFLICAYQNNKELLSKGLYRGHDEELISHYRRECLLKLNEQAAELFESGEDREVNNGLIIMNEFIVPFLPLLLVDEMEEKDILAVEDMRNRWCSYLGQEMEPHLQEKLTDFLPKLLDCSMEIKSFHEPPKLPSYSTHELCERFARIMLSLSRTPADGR
How it was run: as §1

[5] = molecular target: T4, USP28 (UniProt Q96RU2)
T4 sequence (whole entry): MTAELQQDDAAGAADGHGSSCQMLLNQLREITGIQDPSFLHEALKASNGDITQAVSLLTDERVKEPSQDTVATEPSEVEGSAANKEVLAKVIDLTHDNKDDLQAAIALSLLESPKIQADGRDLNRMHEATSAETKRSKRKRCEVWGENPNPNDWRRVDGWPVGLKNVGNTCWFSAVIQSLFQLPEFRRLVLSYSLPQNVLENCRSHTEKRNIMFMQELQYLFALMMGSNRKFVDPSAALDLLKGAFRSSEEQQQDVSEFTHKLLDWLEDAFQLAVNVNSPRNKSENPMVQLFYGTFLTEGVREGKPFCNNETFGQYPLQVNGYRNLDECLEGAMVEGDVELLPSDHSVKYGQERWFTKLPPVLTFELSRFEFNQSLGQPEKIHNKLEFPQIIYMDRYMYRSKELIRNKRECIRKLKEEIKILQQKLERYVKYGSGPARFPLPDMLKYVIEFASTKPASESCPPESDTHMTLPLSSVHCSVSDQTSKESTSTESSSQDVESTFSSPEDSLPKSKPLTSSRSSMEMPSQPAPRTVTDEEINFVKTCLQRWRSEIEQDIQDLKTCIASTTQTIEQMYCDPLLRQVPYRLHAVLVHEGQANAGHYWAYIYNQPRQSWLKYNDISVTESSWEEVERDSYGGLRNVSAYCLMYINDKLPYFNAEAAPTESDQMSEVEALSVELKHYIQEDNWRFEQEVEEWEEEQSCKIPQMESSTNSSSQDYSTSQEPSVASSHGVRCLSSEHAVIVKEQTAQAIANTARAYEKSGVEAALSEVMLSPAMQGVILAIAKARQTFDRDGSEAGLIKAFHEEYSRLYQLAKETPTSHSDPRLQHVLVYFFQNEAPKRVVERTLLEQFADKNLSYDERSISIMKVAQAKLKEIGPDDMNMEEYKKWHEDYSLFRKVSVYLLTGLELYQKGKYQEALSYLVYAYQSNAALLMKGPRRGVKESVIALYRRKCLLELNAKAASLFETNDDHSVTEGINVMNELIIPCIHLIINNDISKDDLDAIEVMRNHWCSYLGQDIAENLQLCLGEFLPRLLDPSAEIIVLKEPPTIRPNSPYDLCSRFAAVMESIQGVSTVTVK
How it was run: as §1

Measured: log2 ratio of Biotin-Ahx-Ub-VS probe labelling

Cc1nnc(C(NC(=O)CCl)c2ccccc2)n1C (stereo not given)
inactive: [1] 0.626 | [2] 0.332 | [3] 0.636 | [4] 0.465 | [5] 0.507
